Molecules are shown by their SMILES. Out of some 39,000 compounds screened, about 3,300 (8.5%) were called active. Many of the other results were omitted from the sample, so actives are more common in it than they were.

In the assay the test system is HepG2. The experiment in a line: cytotoxicity call (relative viability < 0.9). The conditions noted are these: 10 µM.
`C[C@H](CO)N1C[C@H](C)[C@H](CN(C)Cc2ccc(C(F)(F)F)cc2)Oc2ccc(NC(=O)Nc3ccc(F)cc3)cc2C1=O`: the cytotoxicity call is “inactive”.

As for `C[C@@H]1CN([C@@H](C)CO)C(=O)c2c(c3ccccc3n2C)-c2ccccc2CO[C@@H]1CN(C)Cc1ccccc1`, the cytotoxicity call is “inactive”.

On to `COc1ccc(cc1)S(=O)(=O)N1CC[C@]2(CC1)CN([C@H](CO)c1c2c2ccc(cc2n1C)OC)C(=O)CN(C)C`, for which the cytotoxicity call is “active”.

For `C[C@@H]1CN([C@H](C)CO)C(=O)c2cc(NS(=O)(=O)c3ccc(F)cc3)ccc2O[C@H]1CN(C)S(=O)(=O)c1ccccc1`, the cytotoxicity call is “inactive”.

For the molecule `COc1c(N2CCNC(C)C2)c(F)cc2c(=O)c(C(=O)O)cn(C3CC3)c12` (configuration not stated), the cytotoxicity call is “active”.

As to `C[C@H]1CN([C@@H](C)CO)C(=O)c2cccc(NC(=O)Nc3ccc4c(c3)OCO4)c2O[C@@H]1CN(C)Cc1ccc(Cl)c(Cl)c1`, the cytotoxicity call was “inactive”.

Consider `C[C@@H]1CN([C@@H](C)CO)C(=O)c2cccc(NC(=O)c3cnccn3)c2O[C@H]1CN(C)Cc1ccc(C(=O)O)cc1`, for which the cytotoxicity call was “inactive”.

Turning to `C=CCN1C(=O)[C@]2(O[C@H](CCn3cc(CCO)nn3)[C@@H]([Si](C)(C)c3ccc(OC)cc3)[C@@H]2C)c2cc(N3CCC3=O)ccc21`, the cytotoxicity call was “inactive”.

With `COc1cccc(S(=O)(=O)Nc2ccc3c(c2)[C@H]2C[C@@H](CC(=O)NC4CCCCC4)O[C@@H](CO)[C@H]2O3)c1`, the cytotoxicity call is “inactive”.

Take `C[C@H]1CCCCO[C@@H](CN(C)C(=O)Nc2ccccc2)[C@@H](C)CN([C@@H](C)CO)C(=O)c2cc(NC(=O)Cc3ccccc3)ccc2O1`: the cytotoxicity call is “inactive”.

Consider `C[C@@H]1CCCCO[C@H](CN(C)C(=O)c2ccccc2)[C@@H](C)CN([C@H](C)CO)C(=O)c2cc(NC(=O)Nc3ccccc3)ccc2O1`, for which the cytotoxicity call is “inactive”.

For `COc1ccc(S(=O)(=O)Nc2ccc3c(c2)CC(=O)N([C@@H](C)CO)C[C@@H](C)[C@H](CN(C)S(=O)(=O)c2ccccc2)O3)cc1`, the cytotoxicity call was “inactive”.

For the molecule `C[C@H](CO)N1C[C@H](C)[C@H](CN(C)C(=O)Nc2ccc(F)cc2)OCCCC[C@H](C)Oc2ccc(NC(=O)C3CCCCC3)cc2C1=O`, the cytotoxicity call was “inactive”.

As for `C[C@H](O)C#Cc1ccc2c(c1)O[C@H](CN(C)C(=O)c1ccncc1)[C@H](C)CN([C@@H](C)CO)S2(=O)=O`, the cytotoxicity call is “inactive”.

On to `C[C@@H]1CN([C@@H](C)CO)S(=O)(=O)c2ccc(C#CCN(C)C)cc2O[C@H]1CN(C)S(=O)(=O)c1cccc(F)c1`, for which the cytotoxicity call is “inactive”.

Regarding `Cc1ccc(S(=O)(=O)N(C)C[C@@H]2Oc3ccc(NC(=O)Cn4cnnn4)cc3CC(=O)N([C@@H](C)CO)C[C@@H]2C)cc1`, the cytotoxicity call was “inactive”.

Turning to `C[C@H](CO)N1C[C@H](C)[C@H](CN(C)C(=O)Nc2ccccc2)Oc2ccc(NC(=O)Nc3ccc(C(F)(F)F)cc3)cc2C1=O`, the cytotoxicity call was “active”.

Take `CC(C)COC(=O)CNc1n[nH]c(=O)[nH]c1=O`: the cytotoxicity call is “inactive”.

As to `C[C@@H]1CN([C@H](C)CO)C(=O)Cc2cc(NS(=O)(=O)c3ccc(F)cc3)ccc2O[C@@H]1CN(C)Cc1ccc(Cl)c(Cl)c1`, the cytotoxicity call was “active”.

In the case of `COc1ccc(S(=O)(=O)Nc2ccc3c(c2)C(=O)N([C@H](C)CO)C[C@@H](C)[C@@H](CN(C)S(=O)(=O)c2ccc(Cl)cc2)OCCCC[C@H](C)O3)cc1`, the cytotoxicity call is “inactive”.

As to `COc1ccccc1C(=O)Nc1ccc2c(c1)C(=O)N(C)[C@@H]1CC[C@@H](CC(=O)NCc3ccc(Cl)c(Cl)c3)O[C@H]1CO2`, the cytotoxicity call was “inactive”.

As for `Cc1noc(C)c1S(=O)(=O)Nc1ccc2c(c1)C(=O)N([C@H](C)CO)C[C@H](C)[C@H](CN(C)S(=O)(=O)c1ccccc1)O2`, the cytotoxicity call is “inactive”.

For `C[C@@H]1CN([C@H](C)CO)C(=O)Cc2cc(NC(=O)Nc3ccc(F)cc3)ccc2O[C@H]1CN(C)C(=O)Nc1cccc2ccccc12`, the cytotoxicity call was “inactive”.

As for `N[C@@H]1CC[C@@H](CCn2cc(-c3ccccn3)nn2)O[C@H]1CO`, the cytotoxicity call is “inactive”.

Take `C[C@H](CO)N1C[C@H](C)[C@@H](CN(C)Cc2ccc(Cl)c(Cl)c2)Oc2ccc(NS(=O)(=O)c3ccccc3)cc2CC1=O`: the cytotoxicity call is “inactive”.

As to `C[C@@H]1CN([C@@H](C)CO)C(=O)c2cc(NC(=O)Nc3cccc4ccccc34)ccc2O[C@H]1CN(C)Cc1ccc(Cl)c(Cl)c1`, the cytotoxicity call is “inactive”.

Take `C[C@H](CO)N1C[C@H](C)[C@@H](CN(C)Cc2ccc(-c3ccccc3)cc2)Oc2ccc(NC(=O)CCCCCC(=O)Nc3ccccc3N)cc2CC1=O`: the cytotoxicity call was “inactive”.

Consider `C[C@H](CO)N1C[C@H](C)[C@H](CN(C)S(=O)(=O)c2cccs2)OCCCC[C@H](C)Oc2ccc(NS(=O)(=O)c3ccc(Cl)cc3)cc2C1=O`, for which the cytotoxicity call is “inactive”.

For the molecule `CSc1cccc(NC(=O)/C=C/c2ccc(C(C)C)cc2)c1`, the cytotoxicity call is “inactive”.

As to `COc1ccc(NC(=O)Nc2ccc3c(c2)C(=O)N([C@@H](C)CO)C[C@@H](C)[C@@H](CN(C)S(=O)(=O)c2c(C)noc2C)OCCCC[C@@H](C)O3)cc1`, the cytotoxicity call is “inactive”.

For the molecule `CN(Cc1cnc2nc(N)nc(N)c2n1)c1ccc(C(=O)N[C@@H](CCC(=O)O)C(=O)O)cc1`, the cytotoxicity call was “active”.

As to `Cc1cc(=O)nc(SCC(N)=O)[nH]1`, the cytotoxicity call was “active”.

On to `COc1ccc(NC(=O)Nc2cccc3c2O[C@@H](CN(C)Cc2ccc(C(F)(F)F)cc2)[C@@H](C)CN([C@H](C)CO)C3=O)cc1`, for which the cytotoxicity call was “inactive”.

For the molecule `C[C@@H]1CN([C@@H](C)CO)C(=O)Cc2cc(NC(=O)Nc3cccc4ccccc34)ccc2O[C@H]1CN(C)Cc1ccccc1`, the cytotoxicity call is “inactive”.

As to `C[C@H](CO)N1C[C@H](C)[C@@H](CN(C)S(=O)(=O)c2ccccc2)Oc2c(NS(=O)(=O)c3ccc(F)cc3)cccc2C1=O`, the cytotoxicity call was “inactive”.

As for `C[C@@H]1CCCCO[C@@H](CN(C)Cc2ccc3c(c2)OCO3)[C@@H](C)CN([C@H](C)CO)C(=O)c2cc(NC(=O)Nc3ccccc3)ccc2O1`, the cytotoxicity call is “inactive”.

Consider `O=C(NO)c1cccc(C(=O)N/N=C/c2cc(I)cc(I)c2O)c1`, for which the cytotoxicity call is “inactive”.

As for `C[C@H](CO)N1C[C@H](C)[C@H](CN(C)C(=O)C2CCOCC2)Oc2cc(C#Cc3ccncc3)ccc2S1(=O)=O`, the cytotoxicity call was “inactive”.

Take `CC(C)C[C@@H]1NC(=O)[C@@H]2C[C@H](C(=O)NCCCCCNC(=O)CS)[C@H](c3cccc(OCCO)c3)N2C1=O`: the cytotoxicity call is “inactive”.

Take `COc1ccc(CN(C)C[C@H]2Oc3ccc(NC(=O)CCCCCC(=O)Nc4ccccc4N)cc3CC(=O)N([C@@H](C)CO)C[C@H]2C)cc1`: the cytotoxicity call was “active”.

Turning to `COC(=O)[C@@H]1N2C(=O)[C@@H](N3C[C@](C)(OC)O[C@@H](Cc4ccccc4)[C@H]3/C=C/C3CC3)[C@H]2SC1(C)C`, the cytotoxicity call was “inactive”.

In the case of `C[C@@H]1CCCCO[C@H](CN(C)Cc2ccc(C(F)(F)F)cc2)[C@H](C)CN([C@H](C)CO)C(=O)c2cc(NC(=O)c3ccccc3)ccc2O1`, the cytotoxicity call is “inactive”.

Take `COc1ccc(S(=O)(=O)N(C)C[C@@H]2Oc3ccc(NS(=O)(=O)c4cccs4)cc3C(=O)N([C@@H](C)CO)C[C@@H]2C)cc1`: the cytotoxicity call was “active”.

`C[C@@H]1CCCCO[C@@H](CN(C)C(=O)c2ccccc2)[C@@H](C)CN([C@H](C)CO)C(=O)c2cc(NC(=O)Nc3cccc4ccccc34)ccc2O1`: the cytotoxicity call was “inactive”.

Take `C[C@@H]1CN([C@H](C)CO)C(=O)c2cccc(NC(=O)NC3CCCCC3)c2O[C@H]1CN(C)Cc1ccc(-c2ccccc2)cc1`: the cytotoxicity call is “inactive”.

Take `C=CC[C@@H](CC(=O)N[C@H](CO)Cc1ccccc1)C(=O)N[C@H](C)COC(=O)[C@H](CC=C)CC(=O)OC(C)(C)C`: the cytotoxicity call was “inactive”.

Turning to `Nc1ncnc2c1ncn2[C@H]1C[C@H](O)[C@@H](CO)O1`, the cytotoxicity call is “inactive”.

Regarding `COc1ccc(-c2cc(=O)c3c(OC)c(OC)c(OC)cc3o2)cc1OC`, the cytotoxicity call is “inactive”.

`Nc1cc(N)nc(SCCC(=O)O)n1`: the cytotoxicity call is “inactive”.

`C[C@@H]1CN([C@@H](C)CO)C(=O)c2cc(C#CC3CC3)cnc2O[C@H]1CN(C)S(=O)(=O)c1cccc(F)c1`: the cytotoxicity call was “inactive”.

Consider `C[C@@H]1CCCCO[C@@H](CN(C)Cc2ccc3c(c2)OCO3)[C@H](C)CN([C@H](C)CO)C(=O)c2cc(NC(=O)C3CCCCC3)ccc2O1`, for which the cytotoxicity call was “inactive”.

Consider `CC(C)NC(=O)Nc1ccc2c(c1)C(=O)N([C@H](C)CO)C[C@H](C)[C@@H](CN(C)Cc1ccc(C(=O)O)cc1)O2`, for which the cytotoxicity call was “inactive”.

In the case of `O=C(C[C@@H]1CC[C@H]2[C@@H](COC[C@H](O)CN2Cc2ccccc2F)O1)N[C@@H]1CCN(Cc2ccccc2)C1`, the cytotoxicity call was “inactive”.

As to `NC(=CS(=O)(=O)Cc1ccc(F)cc1)NO`, the cytotoxicity call is “active”.

Take `C[C@H](CO)N1C[C@H](C)[C@H](CN(C)S(=O)(=O)c2ccc(Cl)cc2)OCCCC[C@H](C)Oc2ccc(NC(=O)C3CCCCC3)cc2C1=O`: the cytotoxicity call was “inactive”.

In the case of `C[C@H]1CCCCO[C@@H](CN(C)Cc2ccccc2)[C@@H](C)CN([C@@H](C)CO)C(=O)c2cc(NC(=O)Cc3ccccc3)ccc2O1`, the cytotoxicity call was “inactive”.

Turning to `COc1ccc(O)cc1`, the cytotoxicity call is “inactive”.

Consider `C[C@H]1CN([C@@H](C)CO)C(=O)c2cc(NS(=O)(=O)c3cccs3)ccc2O[C@@H]1CN(C)S(=O)(=O)c1ccccc1`, for which the cytotoxicity call was “inactive”.

As for `COc1ccc(S(=O)(=O)N2C[C@H](O)COC[C@H]3O[C@H](CC(=O)NCc4ccc(Cl)c(Cl)c4)CC[C@@H]32)cc1`, the cytotoxicity call was “inactive”.

As for `C[C@H](CO)N1C[C@H](C)[C@@H](CN(C)C(=O)Nc2ccc(C(F)(F)F)cc2)Oc2c(NC(=O)c3ccc(-c4nccs4)cc3)cccc2C1=O`, the cytotoxicity call is “inactive”.

On to `COc1ccc(S(=O)(=O)Nc2ccc3c(c2)C(=O)N([C@H](C)CO)C[C@H](C)[C@@H](CN(C)Cc2ccc(Oc4ccccc4)cc2)O3)cc1`, for which the cytotoxicity call is “active”.

Turning to `COc1ccc(NC(=O)Nc2cccc3c2O[C@@H](CN(C)Cc2ccc(Oc4ccccc4)cc2)[C@@H](C)CN([C@H](C)CO)C3=O)cc1`, the cytotoxicity call is “active”.

On to `C[C@@H]1CCCCO[C@H](CN(C)Cc2ccc(C(F)(F)F)cc2)[C@H](C)CN([C@@H](C)CO)C(=O)c2cc(NC(=O)NC3CCCCC3)ccc2O1`, for which the cytotoxicity call is “active”.

Consider `C[C@H](CO)N1C[C@H](C)[C@H](CN(C)Cc2ccc(-c3ccccc3)cc2)Oc2ccc(NS(=O)(=O)c3ccccc3)cc2C1=O`, for which the cytotoxicity call is “inactive”.

Consider `C[C@H]1CCCCO[C@@H](CN(C)Cc2ccc3c(c2)OCO3)[C@@H](C)CN([C@@H](C)CO)C(=O)c2cc(NC(=O)Nc3cccc4ccccc34)ccc2O1`, for which the cytotoxicity call is “inactive”.

On to `Cc1noc(C)c1NC(=O)Nc1ccc2c(c1)C(=O)N([C@H](C)CO)C[C@H](C)[C@H](CN(C)C(=O)Nc1ccc(C(F)(F)F)cc1)OCCCC[C@H](C)O2`, for which the cytotoxicity call was “inactive”.

For `C[C@@H]1CN([C@H](C)CO)C(=O)c2cc(NC(=O)Nc3ccccc3)ccc2O[C@@H](C)CCCCO[C@H]1CN(C)C(=O)NC1CCCCC1`, the cytotoxicity call was “active”.

(Values after the antibiotic and cytotoxicity screens of Wong et al. (2023).)
